Laboratory results reported in PubChem BioAssay (NCI).
This is part of a sample that, as a whole, favours compounds with a hit. Of some 79,000 tested, about 15% had one in any assay. A number with no mark means an inactive call. Activity calls are given as the source filed them. Cut-off read from the data, not from the text of the source: active = growth inhibition above about 70%; inactive = the rest.

How the values were obtained:
[1] = NCI Yeast Anticancer Drug Screen. Data for the rad50 strain (AID 155);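 note: 0% = growth of vehicle-only cultures of the same strain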; conditions: S. cerevisiae rad50 strain growth inhibition; at 50.0 µM; hits give high values
Summary of the method: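 Growth of the mutant yeast was measured after compound exposure and referenced to vehicle-treated cultures.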

[2] = NCI Yeast Anticancer Drug Screen. Data for the mec2-1 strain (AID 157); conditions: S. cerevisiae mec2-1 strain, at 50.0 µM, hits give high values
Summary of the method: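 Readout is yeast growth inhibition, normalised to vehicle-treated controls, in the mec2-1 strain exposed to compound.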

[3] = NCI Yeast Anticancer Drug Screen. Data for the sgs1 mgt1 strain (AID 161);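 note: 0% = growth of cultures given vehicle only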; conditions: S. cerevisiae sgs1 mgt1 strain, at 50.0 µM, hits give high values
Summary of the method: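 Compounds are added to genetically altered yeast, and growth is compared with cultures given vehicle alone to give percent inhibition.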

[4] = NCI Yeast Anticancer Drug Screen. Data for the cln2 rad14 strain (AID 165);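 note: 0% = growth equal to vehicle treated cultures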; conditions: S. cerevisiae cln2 rad14 strain, at 50.0 µM, hits give high values
Summary of the method: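 Relative to vehicle controls, growth inhibition of compound-treated cln2 rad14 yeast was recorded.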

[5] = NCI Yeast Anticancer Drug Screen. Data for the bub3 strain (AID 167); conditions: S. cerevisiae bub3 mutant strain, at 50.0 µM, hits give high values
Summary of the method: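 Whole-cell yeast assay. The mutant strain was incubated with compounds, and growth inhibition was determined by comparison with vehicle-treated cells.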

[6] = NCI Yeast Anticancer Drug Screen. Data for the mlh1 rad18 strain (AID 175); conditions: S. cerevisiae mlh1 rad18 strain growth inhibition; at 50.0 µM; hits give high values
Summary of the method: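 Test agents were incubated with a yeast strain of defined genotype (DNA damage repair defect). Inhibition of growth was derived by comparison with vehicle-exposed cultures.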

## CCc1c(N)nc(=O)[nH]c1C(=O)O
[1]
  growth inhibition: -4.9%
[2]
  growth inhibition: -0.2%
[3]
  growth inhibition: 10.1%
[4]
  growth inhibition: -26.3%
[5]
  growth inhibition: -26%
[6]
  growth inhibition: -16.6%

## [N-]=[N+]=CC(=O)c1cc(-c2ccccc2)nc2c(-c3ccccc3)cccc12
[1]
  growth inhibition: 55.8%
[2]
  growth inhibition: 18.8%
[3]
  growth inhibition: 54%
[4]
  growth inhibition: 31.8%
[5]
  growth inhibition: 62.8%
[6]
  growth inhibition: 59.1%

## CCOC(=O)NN(C(=O)OCC)c1c(C)cc(C)c(N(NC(=O)OCC)C(=O)OCC)c1C
[1]
  growth inhibition: 1.7%
[2]
  growth inhibition: 7.25%
[3]
  growth inhibition: 12.4%
[4]
  growth inhibition: 23.9%
[5]
  growth inhibition: 16.4%
[6]
  growth inhibition: 22.6%

## CN(CCS)C(=N)N
[1]
  growth inhibition: 4.75%
[2]
  growth inhibition: -14.9%
[3]
  growth inhibition: 2.55%
[4]
  growth inhibition: 7.8%
[5]
  growth inhibition: -0.65%
[6]
  growth inhibition: -11.4%

## Cc1cccc2c1NC(O)c1cccn1C2=O (stereo unspecified)
[1]
  growth inhibition: 6.45%
[2]
  growth inhibition: 2.75%
[3]
  growth inhibition: 5.55%
[4]
  growth inhibition: -22.4%
[5]
  growth inhibition: -18.6%
[6]
  growth inhibition: -2.4%

## COC1OC(OC2OC=C3C(=O)OC4CC(C)C2C34)C(O)C(O)C1O (stereo unspecified)
[1]
  growth inhibition: -17.1%
[2]
  growth inhibition: -34.2%
[3]
  growth inhibition: -18.7%
[4]
  growth inhibition: -14.3%
[5]
  growth inhibition: -33.4%
[6]
  growth inhibition: -29.1%

## O=C1NC(=O)c2c(Br)c(Br)c(Br)c(Br)c21
[1]
  growth inhibition: -20.6%
[2]
  growth inhibition: -32.9%
[3]
  growth inhibition: 2.35%
[4]
  growth inhibition: 9.6%
[5]
  growth inhibition: -16.6%
[6]
  growth inhibition: -1.55%

## O=C(NCc1ccccc1)C(c1ccccc1)c1ccccc1
[1]
  growth inhibition: 1.85%
[2]
  growth inhibition: 4.9%
[3]
  growth inhibition: 2.6%
[4]
  growth inhibition: 5.7%
[5]
  growth inhibition: -9.1%
[6]
  growth inhibition: 0.8%

## COc1ccc(C(=O)C(c2ccc(OC)cc2)C2(O)C(=O)Nc3ccc([N+](=O)[O-])cc32)cc1 (stereo unspecified)
[1]
  growth inhibition: -7.65%
[2]
  growth inhibition: 1.95%
[3]
  growth inhibition: 6.2%
[4]
  growth inhibition: 18.5%
[5]
  growth inhibition: 5.65%
[6]
  growth inhibition: 1.4%

## CCCCN1CCSC1=S
[1]
  growth inhibition: 99.5% (active)
[2]
  growth inhibition: 99.7% (active)
[3]
  growth inhibition: 98.2% (active)
[4]
  growth inhibition: 98% (active)
[5]
  growth inhibition: 99.5% (active)
[6]
  growth inhibition: 99.5% (active)

## CCOC(=O)c1cnc(SC)nc1N
[1]
  growth inhibition: 9.25%
[2]
  growth inhibition: -8.1%
[3]
  growth inhibition: -7.9%
[4]
  growth inhibition: -2.1%
[5]
  growth inhibition: 8.95%
[6]
  growth inhibition: -3.5%

## CC1CCC2(CC1)CC(=O)N(N1CCCCC1)C2=O (stereo unspecified)
[1]
  growth inhibition: 11.3%
[2]
  growth inhibition: 10.8%
[3]
  growth inhibition: 26.8%
[4]
  growth inhibition: 17.1%
[5]
  growth inhibition: 3.3%
[6]
  growth inhibition: 23.9%

## O=C(Cc1ccccc1)c1ccccc1C(=O)NCc1ccccc1
[1]
  growth inhibition: -5.8%
[2]
  growth inhibition: -3.45%
[3]
  growth inhibition: 1.1%
[4]
  growth inhibition: -66.5%
[5]
  growth inhibition: 14.9%
[6]
  growth inhibition: -7.1%

## CC(=O)Nc1ccc(/C=N/NC(=S)Nc2cccc3cccnc23)cc1
[1]
  growth inhibition: -1.2%
[2]
  growth inhibition: 17.9%
[3]
  growth inhibition: -5%
[4]
  growth inhibition: 10.5%
[5]
  growth inhibition: 31.4%
[6]
  growth inhibition: -4.45%

## c1ccc2cc(C3OCCCO3)ccc2c1
[1]
  growth inhibition: 19.4%
[2]
  growth inhibition: 10.2%
[3]
  growth inhibition: -2.05%
[4]
  growth inhibition: -62.9%
[5]
  growth inhibition: -2.45%
[6]
  growth inhibition: 4.2%

## C=CCN1CC2CON(C(=O)C(OC)(c3ccccc3)C(F)(F)F)C2C1C(C)C (stereo unspecified)
[1]
  growth inhibition: 2.05%
[2]
  growth inhibition: -17.7%
[3]
  growth inhibition: 9.15%
[4]
  growth inhibition: 18.2%
[5]
  growth inhibition: 24.2%
[6]
  growth inhibition: -5.85%

## Brc1ccc(-c2nnc(-c3ccc(Br)cc3)o2)cc1
[1]
  growth inhibition: 14.8%
[2]
  growth inhibition: -4.6%
[3]
  growth inhibition: -0.8%
[4]
  growth inhibition: -4.7%
[5]
  growth inhibition: 0.25%
[6]
  growth inhibition: 1.4%

## O=[N+]([O-])c1cc2c3ccccc3ccc2c2ccccc12
[1]
  growth inhibition: -5.6%
[2]
  growth inhibition: 6.95%
[3]
  growth inhibition: 12.2%
[4]
  growth inhibition: -78.8%
[5]
  growth inhibition: 19.6%
[6]
  growth inhibition: 21.6%

## COc1ccc(C2OC23CC(C)(C)c2ccccc2C3=O)cc1 (stereo unspecified)
[1]
  growth inhibition: -3.8%
[2]
  growth inhibition: 1.65%
[3]
  growth inhibition: -0.05%
[4]
  growth inhibition: -11%
[5]
  growth inhibition: 16.3%
[6]
  growth inhibition: -1.1%

## COC(=O)[C@@H]1Cc2ccc(OC)c(c2)OCCC(=O)N1
[1]
  growth inhibition: -37%
[2]
  growth inhibition: 0%
[3]
  growth inhibition: 21.7%
[4]
  growth inhibition: -2.95%
[5]
  growth inhibition: -13%
[6]
  growth inhibition: -12.2%

## CCC1(CC)C(=O)N(C(=O)c2ccc(Cl)cc2)N(C(=O)c2ccccc2Cl)C1=O
[1]
  growth inhibition: 22.3%
[2]
  growth inhibition: 23.8%
[3]
  growth inhibition: 5.8%
[4]
  growth inhibition: 41.8%
[5]
  growth inhibition: 49.2%
[6]
  growth inhibition: -53.5%

## CCOC(=O)CC(=O)C(=O)NNC1=NCCCN1
[1]
  growth inhibition: 7.25%
[2]
  growth inhibition: -5.35%
[3]
  growth inhibition: -20.1%
[4]
  growth inhibition: 14.2%
[5]
  growth inhibition: 2.3%
[6]
  growth inhibition: 0.45%

## SC1c2cc(Cl)ccc2-c2c(Cl)cc(Cl)cc21 (stereo unspecified)
[1]
  growth inhibition: -2.7%
[2]
  growth inhibition: 3.35%
[3]
  growth inhibition: -6.05%
[4]
  growth inhibition: 9.1%
[5]
  growth inhibition: 10.6%
[6]
  growth inhibition: -11.8%

## CCCCn1cnc2c(SCc3ccc(Cl)cc3Cl)nc(N)nc21
[1]
  growth inhibition: 1.15%
[2]
  growth inhibition: 25.2%
[3]
  growth inhibition: 7.35%
[4]
  growth inhibition: 21.2%
[5]
  growth inhibition: 15.3%
[6]
  growth inhibition: -8.2%

## CC1=NNC(=O)C1CCS (stereo unspecified)
[1]
  growth inhibition: -3.55%
[2]
  growth inhibition: 4.35%
[3]
  growth inhibition: -1.45%
[4]
  growth inhibition: -3.1%
[5]
  growth inhibition: -8%
[6]
  growth inhibition: -7.4%

## CC(C)(C)N(O)c1ccc(P(=O)(c2ccccc2)c2ccccc2)cc1
[1]
  growth inhibition: 23.4%
[2]
  growth inhibition: 15.4%
[3]
  growth inhibition: 12.3%
[4]
  growth inhibition: -4.7%
[5]
  growth inhibition: -2.35%
[6]
  growth inhibition: 11.8%

## NC(=O)c1ncn(C2OC(CO)C(O)C2O)c1C(N)=O (stereo unspecified)
[1]
  growth inhibition: -7.6%
[2]
  growth inhibition: -24.8%
[3]
  growth inhibition: -12.5%
[4]
  growth inhibition: -4.9%
[5]
  growth inhibition: -0.3%
[6]
  growth inhibition: -24.6%

## CCCCCCC(=O)/C=C/c1cc(Cl)cc(Cl)c1OCOC
[1]
  growth inhibition: 35%
[2]
  growth inhibition: 26.1%
[3]
  growth inhibition: 25.1%
[4]
  growth inhibition: -4.4%
[5]
  growth inhibition: 18.4%
[6]
  growth inhibition: 5.6%

## O=C(Nc1ccccc1)C(c1ccccc1)N(Nc1ccccc1Cl)c1ccccc1Cl (stereo unspecified)
[1]
  growth inhibition: 28.8%
[2]
  growth inhibition: 10.8%
[3]
  growth inhibition: 17.1%
[4]
  growth inhibition: 7.05%
[5]
  growth inhibition: -5%
[6]
  growth inhibition: 25%

## C=CCOC(=O)c1ccccc1O
[1]
  growth inhibition: 12.9%
[2]
  growth inhibition: -12.1%
[3]
  growth inhibition: -13.3%
[4]
  growth inhibition: -0.9%
[5]
  growth inhibition: -21.2%
[6]
  growth inhibition: 12.8%

## COC(=O)C1(c2ccccc2)Cc2ccccc2-c2ccccc21 (stereo unspecified)
[1]
  growth inhibition: -24.1%
[2]
  growth inhibition: -9.5%
[3]
  growth inhibition: -10.2%
[4]
  growth inhibition: -16.3%
[5]
  growth inhibition: 26.1%
[6]
  growth inhibition: -17%

## CC(=O)c1cccc(NC(=O)C(=O)C(C2OC(=O)c3ccccc32)[N+](=O)[O-])c1 (stereo unspecified)
[1]
  growth inhibition: 5.45%
[2]
  growth inhibition: 11.6%
[3]
  growth inhibition: 17.6%
[4]
  growth inhibition: 11.4%
[5]
  growth inhibition: 3.2%
[6]
  growth inhibition: 8.5%

## COc1ccccc1C(=O)N/N=C\c1c[nH]c2ccccc12
[1]
  growth inhibition: -3.35%
[2]
  growth inhibition: 2.05%
[3]
  growth inhibition: -4.85%
[4]
  growth inhibition: -6.25%
[5]
  growth inhibition: -5.15%
[6]
  growth inhibition: -8.3%

## CC(O)CN=Cc1ccccc1 (stereo unspecified)
[1]
  growth inhibition: -16.6%
[2]
  growth inhibition: 21.9%
[3]
  growth inhibition: -11.2%
[4]
  growth inhibition: -41.4%
[5]
  growth inhibition: -11.5%
[6]
  growth inhibition: -18.8%

## Nc1cc(N)nc(S(=O)(=O)O)n1
[1]
  growth inhibition: -5.75%
[2]
  growth inhibition: -12.9%
[3]
  growth inhibition: -4.7%
[4]
  growth inhibition: -25.9%
[5]
  growth inhibition: 3.6%
[6]
  growth inhibition: -12.9%

## N=c1nc(N)ss1
[1]
  growth inhibition: 15.8%
[2]
  growth inhibition: 5.85%
[3]
  growth inhibition: 16.4%
[4]
  growth inhibition: -31.6%
[5]
  growth inhibition: 21.7%
[6]
  growth inhibition: 44%

## O=CC(C(=O)c1ccccc1[N+](=O)[O-])c1ccccc1 (stereo unspecified)
[1]
  growth inhibition: 9.6%
[2]
  growth inhibition: 5.7%
[3]
  growth inhibition: 15.9%
[4]
  growth inhibition: 15.8%
[5]
  growth inhibition: 13.7%
[6]
  growth inhibition: 13.4%

## CCC(CCC(=O)O)C1CCCCC1 (stereo unspecified)
[1]
  growth inhibition: 29.1%
[2]
  growth inhibition: 20.9%
[3]
  growth inhibition: 31.1%
[4]
  growth inhibition: 45.9%
[5]
  growth inhibition: 46.1%
[6]
  growth inhibition: 13.2%

## O=S1OCC#CCOS(=O)OCC#CCO1 (stereo unspecified)
[1]
  growth inhibition: -7.1%
[2]
  growth inhibition: -23.8%
[3]
  growth inhibition: -7.5%
[4]
  growth inhibition: -6.2%
[5]
  growth inhibition: -3.7%
[6]
  growth inhibition: 7.7%

## CN1Cc2cc3c(cc2-c2ccccc21)OCO3
[1]
  growth inhibition: -23.7%
[2]
  growth inhibition: -35.7%
[3]
  growth inhibition: -44.9%
[4]
  growth inhibition: 6.4%
[5]
  growth inhibition: -36.5%
[6]
  growth inhibition: -35.6%

## CC1C(c2ccccc2)=NN(C)c2ccccc21 (stereo unspecified)
[1]
  growth inhibition: 19.6%
[2]
  growth inhibition: 0.6%
[3]
  growth inhibition: 3.7%
[4]
  growth inhibition: -28.1%
[5]
  growth inhibition: 8.45%
[6]
  growth inhibition: 21.8%
